Assay results published in PubChem BioAssay (NCI).
The panel holds about 83,000 compounds, 20% with a hit somewhere; the sample as a whole holds those more often.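 48-hour exposure, single concentration, 96-well plates; percent growth endpoint where 0 means no net growth. Active: below 10.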 Activity calls are given as the source filed them.

Assays:
Experiment in all cases: NCI-60 one-dose screen, 48 h (100 = growth as untreated, 0 = no growth, -100 = all killed)
Conditions in all cases: 10 µM unless noted
[1] = test system: BT-549 breast
[2] = test system: MDA-MB-435 melanoma
[3] = test system: SW-620 colon
[4] = test system: MCF7 breast
[5] = test system: HCT-116 colon
[6] = test system: KM12 colon
[7] = test system: HCC-2998 colon

Measured: growth

C#Cc1ccccc1NC(=O)c1sc2nc3c(cc2c1N)CCCCCC3
inactive: [1] 37.3% | [2] 74.5% | [3] 27.6% | [4] 58.4% | [5] 75.5% | [6] 42.7%

CCCn1c2cc(OCc3cn(-c4ccc(Br)cc4)nn3)ccc2c2ccnc(C)c21
inactive: [1] 90.2% | [2] 85.4% | [3] 47.4% | [4] 62.4% | [5] 54.7% | [7] 83.4% | [6] 67.6%

C[C@]12CC[C@@H]3c4ccc(O)cc4CC[C@H]3[C@@H]1C[C@H](O)C2
inactive: [1] 79.1% | [3] 33.9% | [4] 61% | [5] 49.1% | [7] 87.6% | [6] 76.3%
active: [2] 0.155%

COc1ccc(Sc2[nH]c(C(C)=O)c3ccccc23)cc1
inactive: [1] 50.1% | [3] 58.6% | [4] 57.5% | [5] 65.3% | [6] 37%
active: [2] -23.4%

C#C[C@@]1(O)[C@@H](CO)O[C@@H](n2cc(Cl)c3c(N)ccnc32)[C@@H]1O
active: [5] 4.67%
inactive: [1] 89.9% | [2] 75.6% | [3] 54.8% | [4] 36.7% | [7] 85.4% | [6] 69.9%

Cc1[nH]c2ncnc(Oc3ccc(NC(=O)Nc4ccc(Cl)c(C(F)(F)F)c4)cc3)c2c1C
inactive: [1] 79.4% | [2] 45.4% | [3] 77.9% | [4] 31.6% | [5] 42.4% | [7] 60.5% | [6] 27.3%

COc1ccc2nc(-c3ccc(Cl)cc3)cc(-c3nnc(SCC(=O)Nc4ccc(/C(C)=N\O)cc4)o3)c2c1
active: [3] 3.98% | [4] 7.93% | [5] 2.59%
inactive: [1] 25.4% | [2] 16.4% | [7] 82% | [6] 30.9%

COc1cc(NC(=O)Nc2cnc(Nc3ccc(N4CCOCC4)cc3)nc2Oc2ccc(F)cc2)cc(OC)c1
inactive: [1] 98.2% | [2] 88.3% | [3] 82.7% | [4] 91% | [7] 101% | [6] 92.4%
active: [5] 6.9%

COc1cc2nc3c(=O)n(-c4ccc(C#N)cc4)cnn3c(=O)c2cc1OC
inactive: [1] 102% | [2] 98.5% | [3] 95.3% | [4] 103% | [5] 101% | [7] 97% | [6] 91.7%

O=S(=O)(Nc1nccs1)c1ccc(Nc2nc(-c3ccncc3)cs2)cc1
inactive: [1] 125% | [2] 112% | [3] 98.1% | [4] 94.3% | [5] 93.8% | [7] 120% | [6] 105%

O=c1cc(/C=N\Nc2nc(-c3ccc(Cl)cc3Cl)cs2)c2cc(Cl)ccc2o1
inactive: [1] 96.7% | [2] 105% | [3] 104% | [4] 78.2% | [5] 80% | [7] 105% | [6] 94.3%

COc1ccc(Cc2nc(C#N)c(N3CCN(c4ccc(F)cc4)CC3)o2)cc1
inactive: [1] 94.5% | [2] 84.6% | [3] 97.7% | [4] 79.7% | [5] 78.2% | [7] 93.8% | [6] 78.8%

O=c1[nH]nc(-c2ccc(Br)cc2)c2sc(NC(=S)Nc3ccc(Cl)cc3)nc12
inactive: [1] 92.6% | [2] 104% | [3] 96.7% | [4] 79.7% | [5] 96.8% | [7] 97.6% | [6] 99.3%

C1=CC2=CC=C3C=CC=C4C(c5nc6c7ccccc7c7ccccc7c6[nH]5)=CC(=C1)C2C34 (stereo unspecified)
inactive: [1] 97.3% | [2] 99.9% | [3] 98.3% | [4] 76.9% | [5] 83.3% | [6] 86.5%

CC(C)C[C@H](C(=O)O)N(C)C(=O)[C@@H]1CCCN1C(=O)[C@H](C)OC(=O)[C@H](CCC(N)=O)NC(=O)[C@@H]1CCC(=O)N1
inactive: [1] 94.2% | [2] 106% | [3] 106% | [4] 85.2% | [5] 99.2% | [7] 108% | [6] 100%

C[C@H](Oc1cc(-c2cnn(C3CCNCC3)c2)cnc1N)c1c(Cl)ccc(F)c1Cl
inactive: [1] 75.7% | [2] 66.1% | [3] 79.5% | [4] 37.6% | [5] 31.9% | [6] 50.6%

COc1ccc(N(C)c2nc(Cl)nc3ccn(C)c23)cc1
inactive: [3] 21.9% | [4] 13.6% | [7] 15.8%
active: [1] -4.36% | [2] -26.4% | [5] -7.01% | [6] 5.77%

Cc1nn(-c2ccc(-c3ccc(OC(F)(F)F)cc3)cc2)c2nc(-c3ccccc3)nc(N)c12
inactive: [1] 98.1% | [2] 102% | [3] 81.3% | [4] 94.3% | [5] 96.7% | [7] 96.8% | [6] 100%

CCc1ccc(OCc2ccccc2C(=O)Nc2ccc3nc(C)cc(N)c3c2)cc1
active: [1] -91.9% | [2] -91.2% | [3] -64.3% | [4] -70.2% | [5] -99.3% | [7] -76.8% | [6] -78.9%

C#CCN(CCCOc1ccc(Cl)cc1Cl)CCCSC(=O)CCCCCN1/C(=C\C=C2/CCCC(/C=C/C3=[N+](CCCCCC(=O)[O-])c4ccccc4C3(C)C)=C2Cl)C(C)(C)c2ccccc21
active: [1] -34.2% | [2] -60.1% | [3] 3.31% | [4] 6.92% | [5] 9.39% | [6] 6.88%

O=c1c2ccccc2n(CC(O)CN2CCCC2)c2c(Br)cccc12 (stereo unspecified)
inactive: [1] 92.2% | [2] 86.8% | [3] 94.9% | [4] 92.9% | [5] 90.4% | [6] 94%
